aSyn UTR inh – 5' untranslated region of α-synuclein, MLPCN primary screen; alpha-synuclein 5'UTR reporter, inhibitor activity; inhibition, % (tested at 7.5 µM); 300,000 tested, 0.82% active; in the data active = inhibition above about 60%;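 also: H4 neuroglioblastoma cells stably carrying SNCA 5'UTR luciferase fusion; 0% = DMSO wells and 100% = positive control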
BaF3 tox – counter-screen for JAK2V617F inhibitors: parental Ba/F3 viability inhibitors | CellTiter-Glo ATP luminescence | inhibition, % at 5.6 µM | 220,000 tested, 1.1% active | AID 1486;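 active = inhibition above a per-campaign cutoff, the mean inhibition of all tested compounds plus 3 SD, cut at about 27% in these data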;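 also: 0% = DMSO wells and 100% = JAK Inhibitor I control wells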
KLF5 inh – inhibitors of KLF5 expression. AID 1700. inhibition, % at 5 µM. DLD-1 KLF5 promoter-luciferase reporter, luminescence. 290,000 tested, 0.23% active;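 active = inhibition above a per-plate limit of that plate's mean compound inhibition plus 3 SD, cut at about 60% in these data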;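 also: 0% = DMSO wells and 100% = LY294002 at 200 µM; higher means less KLF5 promoter-driven luciferase light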
APP transl inh – APP translation inhibition; 190,000 tested, 0.82% active; AID 1285; SH-SY5Y APP 5'UTR-luciferase reporter, luminescence; inhibition, % at 2 µM;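 active = inhibition above a set limit, derived from the sample mean plus 3 SD, cut at about 45% in these data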
Ba/F3 V617F tox – reduce viability of Ba/F3 cells dependent on JAK2V617F | inhibition, % at 5.6 µM | 220,000 tested, 1.1% active | Ba/F3 EpoR-JAK2V617F viability, ATP luminescence;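 active = inhibition above the campaign mean plus 3 SD over all tested compounds, cut at about 24% in these data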;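 also: cytokine-independent growth of Ba/F3 cells driven by EpoR plus mutant JAK2; 0% = DMSO-treated cells and 100% = JAK inhibitor I control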
IEC-6 cytotox – counter-screen for KLF5 inhibitors: cytotoxicity in IEC-6 cells | IEC-6 cytotoxicity, luminescence viability | inhibition, % at 5 µM | 290,000 tested, 0.78% active; in the data active = inhibition above about 22%;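 also: 0% = plate median of test compound wells and 100% = cytotoxic reference compound wells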
The depositor's hits bear a star; . = no result shown. Sampled rows, rich in hits. Any-hit rate of the full collection: about 2.2%.

SMILES | aSyn UTR inh | BaF3 tox | KLF5 inh | APP transl inh | Ba/F3 V617F tox | IEC-6 cytotox
C/C(=N\NC(=O)c1c[nH]c2ccccc12)c1ccccn1 | 72* | 4 | -58 | 47* | -2 | 6
CCN1CCN(Cc2ccc(NC(=O)c3ccc(C)c(NC(=O)c4c[nH]c5cc(C(F)(F)F)ccc5c4=O)c3)cc2C(F)(F)F)CC1 | 113* | . | . | . | . | .
CCOC(=O)c1ccc(Oc2ccc(C(F)(F)F)cn2)cc1 | -11 | 3 | 12 | -31 | 2 | -4
Cc1ccc(C(C)C)c(OCc2ccc(C(=O)N/N=C/c3ccc(O)cc3O)cc2)c1 | 96* | 6 | 47 | 75* | 3 | 11
COc1cccc(C2=NOC(C(=O)NCc3ccc(F)cc3)C2)c1 (stereo not given) | -11 | 4 | -43 | -10 | -1 | -1
Cc1c(CCOC(=O)CC23CC4CC(CC(C4)C2)C3)sc[n+]1Cc1ccccc1 | 8 | 41* | -37 | -10 | 29* | 0
O=C(N/N=C/c1c[nH]c2ccccc12)c1cc(-c2ccc3ccccc3c2)n[nH]1 | -37 | 13 | -122 | 88* | 9 | 2
Cc1ccc(OCc2cc(C(=O)Nc3ccccc3)oc2C)cc1 | -54 | 3 | -40 | -2 | 2 | 2
CCC(=O)OCCNc1cc(Sc2nccn2C)c2nonc2c1[N+](=O)[O-] | 16 | 1 | -20 | 60* | -2 | -5
COc1cc(C(=O)NC2CCCc3ccccc32)cc(OC)c1OC (stereo not given) | 10 | . | -3 | . | . | -2
CCCCOc1ccc(C(=O)C(CN2CCOCC2)c2ccccc2)cc1 (stereo not given) | -134 | 4 | -11 | 5 | 12 | 1
O=c1c2nncn2c2cc(C(F)(F)F)ccc2n1CCNc1ncc(C(F)(F)F)cc1Cl | 26 | -5 | -36 | . | 0 | -6
O=C(NCc1ccc(F)cc1)C(c1ccccc1)c1ccccc1 | -11 | . | -7 | . | . | 3
Cc1c(C(=O)N/N=C/c2c(O)ccc3ccccc23)nnn1-c1nonc1N | 63* | . | 48 | . | . | 0
COCCn1c(C)cc(C2=NNC(=Nc3ccc(Cl)cc3Cl)SC2)c1C | -2 | 4 | 1 | 6 | 1 | 2
CCOc1cc(/C=N/NC(N)=O)cc(Br)c1OCc1ccccc1 | 45 | . | . | . | . | .
Cc1ccccc1N1C(=O)CC2(CCCC2)CC1=O | -9 | 45* | -34 | -2 | 8 | 7
c1ccc(-c2noc(-c3ccc4c(c3)OCO4)n2)nc1 | 91* | 28* | -35 | 30 | 26* | 8
CC(=O)Nc1cccc(OCC(=O)NC(C)C(C)C)c1 (stereo not given) | 8 | 1 | -3 | 69* | -1 | 3
CCC(Oc1ccccc1)C(=O)Nc1ccccn1 (stereo not given) | -46 | 89* | 2 | -35 | -2 | -2
CCOC(=O)N1CCN(S(=O)(=O)c2ccc(C(=O)NNc3nc4ccc(Cl)cc4s3)cc2)CC1 | 67* | 3 | -11 | 3 | -3 | 5
Cc1ccc(/C=C2/NC(=O)N(c3ccccc3)C2=O)o1 | -105 | 3 | -31 | -32 | 1 | -7
CC1CCc2c(sc(NC(=O)CSc3ncn[nH]3)c2C#N)C1 (stereo not given) | 91* | 7 | 39 | . | -2 | 7
Clc1ccc(-n2ncc3c(N4CCCCCC4)ncnc32)cc1 | 78* | 0 | 3 | -27 | -4 | 3
CC(=O)c1c(C)oc2ccc(N(C(C)=O)S(=O)(=O)c3cccc4cccnc34)cc12 | -29 | 37* | -11 | . | 27* | 7
SMILES | aSyn UTR inh | BaF3 tox | KLF5 inh | APP transl inh | Ba/F3 V617F tox | IEC-6 cytotox
O=C(CSc1ccc2nnc(-c3ccccn3)n2n1)N1CCOCC1 | 1 | 4 | -16 | 59* | -4 | -4
Cc1c(CCC(=O)N2CCC(C(=O)O)CC2)c(=O)oc2cc3oc4c(c3cc12)CCCC4 | 74* | . | -11 | . | . | 3
Cc1ccc(O)c(C(=O)c2cnc3c(c2)CN(C)C(=O)N3)c1 | -34 | 2 | 23 | -4 | -4 | 3
CCN1CCN(Cc2ccc(NC(=O)c3ccc(C)c(NC(=O)c4cccc(-c5cn[nH]c(=O)c5)c4)c3)cc2C(F)(F)F)CC1 | -8 | . | -9 | . | . | 2
O=[N+]([O-])c1ccc(/C=N/n2cnc3ccccc32)s1 | 68* | 1 | -9 | 6 | 0 | 4
CC(C)N(Cc1cc2ccccc2[nH]c1=O)C(=O)C1CCCCC1 | 12 | 28* | -13 | -26 | -2 | 2
COc1ccc(NC(=O)C(=O)NNC(=O)c2cccs2)cc1 | -32 | 8 | -24 | 64* | 1 | -2
CC(/C=N/NC(=O)c1ccccc1C)=C\c1ccccc1 | -136 | . | . | . | . | .
CCC(NC(=O)c1cc(COc2ccc(F)cc2Cl)on1)c1ccncc1 (stereo not given) | 16 | . | -16 | . | . | -4
Cc1ccc(-c2cc3c(nn2)-c2ccccc2C3=O)cc1 | 86* | 2 | -41 | . | 6 | 11
Cc1nc(-c2ccccc2)sc1C(=O)NN | -102 | 8 | -13 | 73* | 1 | -9
Cc1ccc(C(=O)Nc2cccc(C(F)(F)F)c2)cc1Nc1cnccn1 | 34 | . | . | . | . | .
CC1CCC(C(C)C)C(OC(=O)C[n+]2cc(-c3ccc(Cl)cc3)n3c2CCCCC3)C1 (stereo not given) | -12 | 73* | 21 | -19 | 101* | 5
Cc1ccc(S(=O)(=O)Nc2ccc(NC(=O)Nc3ccc(F)cc3F)cc2)cc1 | 78* | 7 | -2 | -19 | 0 | 1
Cc1c(C(=O)N/N=C/c2ccc(Cl)cc2)[nH]c2ccc(Cl)cc12 | -122 | 9 | -5 | 93* | 5 | 11
CCN(CC(=O)Nc1ccccc1OC)C(=O)CCOc1ccc(C(C)(C)C)cc1 | 4 | . | . | . | . | .
Oc1c(C(c2ccccc2Cl)N2CCCC2)ccc2cccnc12 (stereo not given) | 97* | 68* | 73* | 7 | 83* | 12
Cc1ccc(C(=O)NC(=S)NCc2ccccc2)cc1Br | -24 | . | . | . | . | .
CC(C)(C)C1C/C(=C/c2ccccn2)C(=O)/C(=C/c2ccccn2)C1 (stereo not given) | 103* | -5 | 4 | 95* | 0 | 4
CCCCn1c(=N)n(CC(O)COc2ccccc2)c2ccccc21 (stereo not given) | -7 | 7 | -10 | 1 | 4 | 1
CN1CCN(C(c2ccc(C(F)(F)F)cc2)c2cc(Cl)c3cccnc3c2O)CC1 (stereo not given) | 53 | . | 47 | . | . | 11
CC(C)c1ccc(NC(=O)c2cc(S(=O)(=O)N3CCCCC3)c[nH]2)cc1 | -16 | . | -35 | . | . | -3
CC(C)CCNC(=O)CN(C(=O)CCC(=O)Nc1nccs1)c1ccc2c(c1)OCCO2 | -19 | . | 5 | . | . | -5
O=C(Nc1ccc(S(=O)(=O)N2CCCCC2)cc1)c1ccc(CN2CCc3ccccc3C2)cc1 | 16 | 34* | 48 | 15 | 30* | 12
CCNC1=C(Cl)C(=O)c2ccccc2C1=O | -23 | 2 | -74 | -4 | -1 | 19

Screening results as filed in PubChem BioAssay.
